About 17,000 (4.7%) of roughly 360,000 compounds were called active. Not shown: some 5% with an inconclusive outcome. What follows is part of a selection rich in actives, with near analogues and random picks from the rest. Values without a mark were called inactive. Cut-off read from the data, not from the text of the source: active = activity change below about -50%; inconclusive = mostly about -30% to -49%; inactive = weaker than that.
% is set by controls: 0 for no effect and ±100 for the full control effect.

This assay in a line: qHTS for Inhibitors of Inflammasome Signaling: IL-1-beta AlphaLISA Primary Screen. Conditions: THP-1 LPS/ATP IL-1B secretion, 16 h; at 57.5 µM, active compounds read low. The text has this: Inflammasomes are a set of intracellular multi-protein complexes that enable autocatalytic activation of inflammatory caspases and drive the innate immune response to counter harmful agents. […] A qHTS assay, based on AlphaLISA technology, was developed to screen the Molecular Libraries Small Molecule Repository (MLSMR) to look for novel inflammasome inhibitors. The assay detects IL-1B using AlphaLISA anti-IL-1B acceptor and donor beads. A decreased emission signal, indicating reduced IL-1B secretion, is the desired outcome for this assay. NIH Chemical Genomics Center [NCGC] NIH Molecular Libraries Probe Centers Network [MLPCN] MLPCN Grant: MH095513 Assay Provider: Shyam Biswal Ph.D., Johns Hopkins University Immunity. 2012 Jul 27;37(1):85-95. PMID: 22819042 [2] Curr Pharm Des. 2012;18(16):2320-8. PMID: 22390695
Three microliters containing 3000 THP-1 cells were dispensed into the wells of solid, white, tissue culture treated Greiner 1,536-well plates. Library compounds and positive control, Glyburide, were pin-transferred (23 nL) by a Kalypsys pin-tool equipped with a 1,536-pin array, resulting in final compound concentration ranges of 2.5 nM to 57.5 uM. After 1 hr of cell culture incubation (37 °C, 5% CO2), 1 microL of 1 microg/mL lipopolysaccharide (250 ng/mL, final) and 5 mM ATP (1.25 mM, final) were added to stimulate the cells. After 16 hr of cell culture incubation with the compounds, 1.5 uL of anti-IL-1B acceptor beads (6 ug/mL, final) and biotinylated antibody (0.6 nM, final) were added to the plate, followed by a 1 hr incubation at ambient temperature. To detect the secreted IL-1B, 1.5 uL of AlphaLISA SA-Donor beads (24 ug/mL, final) were added, followed by 30 min of incubation in the dark at ambient temperature. The AlphaLISA signal was read by a PerkinElmer EnVision plate reader with an ultrasensitive luminescence detector and 1536 Plate HTS AlphaScreen aperture (excitation of 680nm and emission of 615nm).
On to `CCOC(=O)CC1C(=O)NCCN1c1nc2c(C)cccn2c(=O)c1/C=C1\SC(=S)N(C(C)CC)C1=O` (centres undefined), for which the activity change was -79.5% (active). Turning to `C=CCSc1nc(Cc2ccc(Cl)cc2)nc2ccccc12`, the activity change is -12.9%. For the molecule `C[C@H](CO)N1C[C@H](C)[C@@H](CN(C)S(=O)(=O)c2ccc(Oc3ccccc3)cc2)OCc2cn(nn2)CCCC1=O`, the activity change is 4.67%.

With `COc1cccc(NC(=O)COC(=O)CCOc2ccccc2OC)c1`, the activity change was -1.64%.

In the case of `Cc1cccc(C)c1NC(=O)COC(=O)c1ccccc1O`, the activity change is 12.4%. For the molecule `COc1nc(N=C(N)N)nc2c(C)cccc12`, the activity change was -63.3% (active). As to `CCCc1ccc(-c2csc(NC(=O)Cc3cccs3)n2)cc1`, the activity change was 8.64%. As to `CC(=O)c1c(N2CCOCC2)nc(=S)n(-c2cc(C)ccc2C)c1C`, the activity change is -14.3%.

With `Cc1ccnc(NC(=O)Cn2ccc([N+](=O)[O-])n2)c1`, the activity change was 15.1%. Regarding `NC(=O)C1(N2CCCCC2)CCN(C2CC(=O)N(Cc3ccc(N4CCCC4=O)cc3)C2=O)CC1` (centres undefined), the activity change was -8.36%. Next, `COc1cccc(-c2cc3nc(NCc4ccccc4OC)n(C)c(=O)c3s2)c1`: 0.83%; `COc1ccc(C(C)C)cc1-c1ccc2nncn2c1`: 15.9%; `NNC(=O)COc1ccc(C2SCCS2)cc1`: 15.3%. As to `O=C(c1ncn2c1c(=O)[nH]c1ccccc12)N1CCc2ccccc2C1`, the activity change is 1.53%. As to `CC(=O)Nc1cccc(-c2ccnc3c2CC(C)(C(=O)NCc2ccco2)O3)c1` (centres undefined), the activity change is 78.5%. Next, `CC1CCCC(NC(=O)c2cccc(N3CCCC3=O)c2)C1C` (centres undefined): 9.06%; `O=[N+]([O-])c1ccc(N2CCN(c3ccc(F)cc3)CC2)cn1`: -1.6%; `CCCN(C(=O)COC(=O)CNS(=O)(=O)c1ccc(NC(C)=O)cc1)C1CCS(=O)(=O)C1` (centres undefined): 14.5%. Turning to `COc1ccc(OC)c(S(=O)(=O)n2c([N+](=O)[O-])cnc2C)c1`, the activity change is 0.96%. Next, `COc1ccc(S(=O)(=O)N2CCN(CC(=O)N3CCNC3=O)CC2)cc1OC`: -22%; `CC(=O)NCCc1ccc(S(=O)(=O)N(C)C2CCS(=O)(=O)C2)cc1` (centres undefined): 0%. Next, `CCOC(=O)c1nnn(-c2nc(OC)nc(N(C)C)n2)c1-c1ccccc1`: 44.9%; `O=C(CCNS(=O)(=O)c1ccc(Br)cc1)NCC1CCCO1` (centres undefined): -2.41%. On to `CC(C(=O)NCCc1ccc(S(N)(=O)=O)cc1)N1C(=O)CC(C)(C)Sc2ccccc21` (centres undefined), for which the activity change is 25.8%. Turning to `CC(C)OC(=O)c1ccc(NCc2cc(O)ccc2O)cc1Cl`, the activity change was 0%. On to `CC1(C(=O)Nc2cccnc2)Cc2c(-c3ccccc3)ccnc2O1` (centres undefined), for which the activity change is -18%. The same measure for `Cc1cccc(NC(=O)NC(=S)NC(=O)c2ccccc2)c1`: -7.59%. Next, `O=c1c2ccccc2ncn1CCc1ccncc1`: -6.13%. For the molecule `COc1cc(NC(=O)NCC2CCN(Cc3ccc(C)cc3)CC2)cc(OC)c1OC`, the activity change is -6.99%. The same measure for `CC(C)Cc1ccc(-c2cc3nc(NCc4cccc(Cl)c4)ccn3n2)cc1`: 16.6%; for `Cc1ccccc1C#CC1=CC(=O)CC(C)(C)C1`: -52.1% (active); for `N#C/C=C(/c1ccc(F)cc1)N1CCOCC1`: 11.5%. The same measure for `COc1ccc(-c2c(C#N)cnc(C)c2C)c(O)c1OC`: -20.7%; for `O=C(NC1=CC(=O)c2ccccc2C1=O)c1ccccc1`: -96.1% (active). Consider `CC1(C)CCSC(/C=C/c2ccccc2)=N1`, for which the activity change was -102% (active). The same measure for `Cc1cn([C@H]2C[C@H](O)[C@@H](/C=C/C(=O)NCCCc3ccccc3)O2)c(=O)[nH]c1=O`: -16.4%.

Take `Cc1ccc(-c2c[n+](CC(=O)Nc3ccccc3)c3n2CCC3)cc1`: the activity change was -60.8% (active). Next, `CCOC(=O)c1cnn(Cc2ccccc2Cl)c1N`: 0.436%. `O=c1[nH]c(CCl)nc2cc(-c3ccc(Cl)cc3)sc12`: the activity change was -93.8% (active). For `COc1ccc(-c2nn(-c3ccccc3)cc2/C=C\C(=O)N2CCOCC2)cc1[N+](=O)[O-]`, the activity change was -9.66%. Turning to `COCCCNC(=O)/C(C#N)=C/c1c(N2CCCCCC2)nc2ccccn2c1=O`, the activity change was -20.1%. The same measure for `CC(=O)Nc1cnc(-c2ccc(O)cc2C)cn1`: -15.7%; for `Nn1c(SCC(=O)Nc2nccs2)nncc1=O`: 9.24%; for `CCOC(=O)N1CCN(C(=O)c2ccc(CN(c3ccc(C)c(C)c3)S(C)(=O)=O)cc2)CC1`: 1.54%. The same measure for `Cc1onc(NC(=O)c2ccc([N+](=O)[O-])o2)c1Br`: -79.8% (active). Regarding `COc1ccc(Nc2ccc3ccccc3c2)cc1`, the activity change was -4.37%. The same measure for `CC1(C(=O)NCc2ccc3c(c2)OCO3)CCN1C(=O)Cc1cccc2ccccc12` (centres undefined): -20.8%. With `O=C(CO/N=C/c1ccc(OC(F)F)cc1)NCc1ccc(F)cc1`, the activity change is -66.2% (active). The same measure for `COc1cc(/C=N/n2c(C)n[nH]c2=S)ccc1OCc1ccccc1`: 20.1%; for `N#Cc1cccc(NC(=O)CN2CCCCCC2)c1`: -4.14%. The same measure for `COc1ccc(S(=O)(=O)N2CCCCC2)cc1C(=O)NC1CCS(=O)(=O)C1` (centres undefined): -14.7%; for `CNN/C(N=Cc1ccc([N+](=O)[O-])s1)=N\S(=O)(=O)c1cc(C)c(Cl)cc1SCc1ccccc1`: -7.5%. The same measure for `Cc1cccc(NC(=S)NCc2ccc3[nH]c4c(c3c2)CCCC4)c1`: -10.4%. `COc1cccc(-n2cc(C(=O)O)c3ccccc3c2=O)c1`: the activity change is -59.6% (active). In the case of `COc1ccc(OC)c(C(=O)c2coc3ccc(OC)cc23)c1`, the activity change is 5.54%. The same measure for `O=C(Cn1ccc([N+](=O)[O-])n1)NCc1cccs1`: 5.04%; for `Cn1nc(N)c2ncc(C(Cl)(Cl)Cl)nc21`: -5.29%; for `CC(=O)c1cc(CN2CCC(C(=O)Nc3cccc(-c4cscn4)c3)CC2)cs1`: “inactive”. Turning to `CCCCNC(=O)C[C@@H]1C[C@@]2(C(=O)OC)CC(C)(C)CC=C2N(Cc2ccco2)C1=O`, the activity change is -1.57%.

On to `O=S(=O)(NCCCc1ccccc1)c1ccc(Br)cc1`, for which the activity change is 8.22%. Next, `Cc1ccc(S(=O)(=O)N2CC[C@H]3[C@@H](C2)C(=O)C[C@@H](c2ccccc2)N3S(=O)(=O)c2ccc(C)cc2)cc1`: -0.365%.

For `C1=C(CCNc2ncnc3c2cnn3-c2ccccc2)CCCC1`, the activity change is -3.14%. The same measure for `CC1(C)OC(=O)C2=C(CC(c3ccccc3)OC2CCc2ccccc2)O1` (centres undefined): -7.82%. Next, `Cc1nc(/N=C(\N)NC(=O)NC2CCCCC2)nc2ccccc12`: -104% (active).

Take `CCOc1ccccc1-c1cc(C(=O)N2CCOCC2)c2ccccc2n1`: the activity change is -12%.

In the case of `O=C1c2ccccc2C(=O)c2c1cccc2N1CCN(CCO)CC1`, the activity change was -59.1% (active). Regarding `CCc1c(-c2ccc(F)cc2)ncn1Cc1cccc(-c2ccccc2)c1`, the activity change was 4.55%. The same measure for `CCC(C(=O)Nc1c(C)cccc1C)n1c(-c2cc(C)cs2)nc2ccccc21` (centres undefined): -9.28%; for `Cc1[nH]c(N)nc(=S)c1CCCNc1ccccc1`: 5.82%; for `CCOc1ccc(C(C)C)cc1S(=O)(=O)n1nc(C)cc1C`: 0%. Consider `O=C(Nc1cnn(Cc2ccc(Cl)cc2)c1)C1CCCC1`, for which the activity change is -16.9%. As to `Cn1c(=O)c2c(nc(SCC(=O)Nc3ccccc3N3CCCCC3)n2C)n(C)c1=O`, the activity change is -57.3% (active). As for `COc1ccc(NC(=O)C[C@H]2C(=O)N(CCc3ccccc3)C[C@@H]2C)cc1`, the activity change was -9.78%. The same measure for `CCc1ccccc1NC1c2ccccc2C(=O)N1c1cccnc1` (centres undefined): 0%; for `COc1ccc(C2(C)ON(c3ccccc3C(F)(F)F)C2=O)cc1` (centres undefined): -62.1% (active); for `C[C@@H]1CN([C@H](C)CO)C(=O)CCCn2cc(nn2)CO[C@H]1CN(C)S(=O)(=O)c1ccc(Oc2ccccc2)nc1`: 17.8%. Next, `CC(C)(C)C(=O)N1CCC[C@@]1(CO)C(=O)O`: 1.41%. The same measure for `O=Cc1cn(CCOc2ccc(F)cc2)c2ccccc12`: -5.47%; for `COc1ccc(C(CNC(=O)COc2ccccc2OC)N2CCCCC2)cc1` (centres undefined): -6.28%; for `O=C(NCc1ccc(F)cc1)c1cc(C2CCCCN2C(=O)c2cccs2)on1` (centres undefined): -12.4%.

`O[C@@H]1C[C@H](c2ccccc2)N(Cc2cccs2)C[C@H]1n1cc(C2CC2)nn1`: the activity change is -20.7%. Next, `CS(=O)(=O)N1CCN(c2ccc(C(=O)NC3C4CC5CC(C4)CC3C5)cc2[N+](=O)[O-])CC1` (centres undefined): 5.99%; `CCC(C(=O)NCc1ccccc1)n1c(Cc2cc(F)cc(F)c2)nc2ccccc21` (centres undefined): -4.41%. Next, `CS(=O)(=O)N1CCc2nc(-c3ccccc3)sc2C1`: 54.3%. For the molecule `CCN(CC)CC1(O)CCN(C(=O)c2ccc(Cl)c(Cl)c2)CC1`, the activity change is 12.6%. Turning to `Cc1cc2oc(C(=O)Nc3c(C)n(C)n(-c4ccccc4)c3=O)c(C)c2cc1Cl`, the activity change is 0%. The same measure for `COc1ccc(C2CC(=O)n3c(nc4ccccc43)S2)cc1OC` (centres undefined): -17%; for `N#Cc1nc(COc2ccc(Cl)cc2)oc1N1CCCC1`: -69.8% (active); for `Cc1ccc(S(=O)(=O)N(C)C)cc1NC(=O)CN1c2cccc3cccc(c23)S1(=O)=O`: 12.6%.

The record behind these values is PubChem BioAssay AID743279 (National Center for Advancing Translational Sciences (NCATS), 2014).
